# From PubChem
# HT1080 IDH1KD tx – toxicity to HT-1080 IDH1 knockdown cells (counter line) | HT-1080 IDH1 knockdown viability, ATP luminescence, 48 h | Potency, µM (top dose mostly 46.1 µM), inactives show top-dose activity, negative = toxicity, hits mostly cytotoxic | 2% of 360,000 active | AID 686971;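 also: 0% = DMSO wells and -100% = cell-free medium wells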
#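 Luminescent ATP read-out (CellTiter-Glo, 10 min at room temperature) after 48 h compound exposure at 37 °C gave viability of IDH1-knockdown HT-1080 cells. Activity was normalised to DMSO and cell-free wells, then fitted as concentration-response curves.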
# S2 tox – cell viability loss in ATXN counter-screen; 0.49% of 400,000 active; S2 cells (HEK-293 line with an ATXN2-luciferase reporter) viability, CellTiter-Fluor protease fluorescence, 24 h; AID 651635; Potency, µM (doses to about 56.7 µM), hits mostly cytotoxic; also: nearly all actives have a fitted effect of over 40% in size
# KB-3-1 cytotox – kills parental KB-3-1 adenocarcinoma cells | KB-3-1 viability, CellTiter-Glo ATP luminescence, 72 h | Potency, µM (highest dose often 46.1 µM), hits mostly cytotoxic | 1.4% of 400,000 active | AID 1347075; also: % is scaled to controls: 0 for no effect and ±100 for the full control effect; nearly all actives have a fitted effect of over 60% in size
#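 Screening of KB-3-1 cells (DMEM, 10% FBS, phenol-red free) ran from lowest to highest compound concentration; after 72 h at 37 °C viability was read luminescently and curves fitted.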
# KB-V1 MDR tox – kills drug-selected multidrug resistant KB-V1 cells | KB-V1 MDR cells viability, CellTiter-Glo, 72 h | Potency, µM (titrated, usually from 46.1 µM), usual class: cytotoxic | 3.4% of 400,000 active | AID 1347076; also: % is scaled to controls: 0 for no effect and ±100 for the full control effect; nearly all actives have a fitted effect of over 60% in size
#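 Cytotoxicity toward P-gp-expressing KB-V1 cells was determined as loss of CellTiter-Glo luminescence after 72 h at 37 degrees C. Compounds were tested in quantitative HTS format across a concentration range, with curves fitted to normalized data.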
# ATXN2 expr inh – inhibitors of ATXN2 expression; 0.72% of 360,000 active; AID 1745845; Potency, µM (top dose mostly 57 µM), for the others: at the highest dose activity change, negative = inhibition, actives largely listed as inhibitors; HEK-293 ATXN2-luciferase reporter, luminescence, 24 h; also: % is scaled to controls: 0 for no effect and ±100 for the full control effect; nearly all actives have a fitted effect of over 55% in size
#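 qHTS (up to 57 uM final) was run with 24 h compound exposure of reporter cells at 37 °C. Each well was multiplexed: SteadyGlo luminescence measured ATXN2-luciferase expression after a fluorogenic Gly-Phe-AFC viability readout (25 uM final).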
# HT1080NT lethal – kills 2HG-producing HT-1080-NT fibrosarcoma cells; HT-1080-NT fibrosarcoma viability, CellTiter-Glo ATP luminescence, 48 h; Potency, µM (highest dose often 46.1 µM), without a hit: top-dose activity, negative = less viability, most hits filed as cytotoxic; 1.6% of 360,000 active;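 also: NT is the 2HG producing partner of a matched IDH1 knockdown line; 0% = DMSO-treated cells and -100% = media-only wells without cells; nearly all actives have a fitted effect of over 55% in size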
#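 A 48-hour cytotoxicity screen used HT-1080-NT cells plated 2 hours before compound delivery. ATP-based CellTiter-Glo luminescence measured viability, normalized to DMSO and no-cell controls.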
# * hit, by the source's call; i = inactive; ? = inconclusive; . = no result shown; ! = not active in a repeat; [ ] = another dose, or the depositor's remark. An excerpt weighted towards active compounds, which were near 6.2% of everything screened. Calls follow the shape of the dose curve; as a rule, active = well fitted curve in the direction sought with a large enough effect; inconclusive = small, poorly fitted or top-dose-only effect, or another doubt; inactive = no such curve, though single readings can be large; an effect the other way counts as inactive or inconclusive. Potency is read from the fitted curve at half-maximal effect.
SMILES,HT1080 IDH1KD tx,S2 tox,KB-3-1 cytotox,KB-V1 MDR tox,ATXN2 expr inh,HT1080NT lethal
O=C1CN=C(c2ccc(Br)cc2)c2oc3ccccc3c2N1,12µM*,?,i,i,?,15µM*
O=c1[nH]c(=O)n(-c2ccccc2)c(O)c1/C=C1/C(c2ccccc2)=Nc2ccccc21,2.1µM*,i,3.3µM*,2.9µM*,15%,4.1µM*
COc1ccccc1NC(=O)Oc1cccc(OC(=O)c2ccccc2)c1,4%,?,i,i,.,-1%
CCn1nc(/C=C/c2ccccc2)nc2c(=O)n(C)c(=O)nc1-2,1.8µM*,.,4.1µM*,?,?,4.1µM*
CC(C)(C)NC[C@H](O)c1cc(Cl)c(N)c(Cl)c1,.,i,.,.,.,.
CCOC(=O)c1[nH]c(=O)c2ccccc2c1O,0%,?,i,i,0%,-6%[9.24 µM]
Cc1cc(C)cc(-n2c(=O)[nH]c3ccccc3c2=O)c1,.,?,i,i,-2%,.
CO[C@@H](C)[C@](O)(C(=O)OCC1=CCN2CC[C@@H](O)[C@H]12)C(C)C,.,i,.,.,.,.
C=C1C(=O)O[C@@H]2C[C@@H](C)[C@@H]3C=CC(=O)[C@@]3(C)[C@@H](OC(C)=O)[C@H]12,4.6µM*,.,?,15µM*,1.1µM*,6.5µM*
CC12CC[C@H]3[C@@H](CCC4(O)C[C@H](O)CCC34/C=N/NC(=O)c3ccccc3O)C1(O)CCC2C1=CC(=O)OC1 (stereo not given in full),18µM*,i,?,?,?,?
CC[n+]1c(-c2ccccc2)c2cc(N)ccc2c2ccc(N)cc21,16µM*,?,?,?,7.1µM*!,?
Cc1cc(C)c(C)c(/C=C(/C#N)C(N)=S)c1C,?,i,i,i,-1%,?
COc1ccc(NC(=O)CN2C3CCC2CC(O)(c2cccnc2)C3)cc1OC (stereo not given),-4%,i,i,i,-2%,-2%
Cc1ccc2c(c1)C1CN(C)CCC1N2 (stereo not given),.,i,.,.,-1%[25.6 µM],.
Nc1c(C(=O)NCc2ccco2)c2nc3ccccc3nc2n1Cc1ccc(F)cc1,?,i,i,i,?,16µM*
CC[C@H]1C(=O)OC[C@H]1Cc1cncn1C,.,i,.,.,.,.
CN(C)P(=O)(C(Cl)=C(N1CCCCC1)N1CCCCC1)N(C)C,13µM*,?,i,i,?,-28%
Cc1ccc(S(=O)(=O)N2CCCCC2)cc1NC(=O)CN1CC=C(c2ccccc2)CC1,12%,i,?,6.5µM*,-11%,3%
C[C@@H](N)C(=O)c1ccccc1,.,i,.,.,.,.
S=c1[nH]nc(C2CC2)n1Cc1ccco1,-20%,i,i,i,-9%,?
CCN(CC)C(=O)c1ccc(NC(=O)c2cccc(F)c2)cc1,4%,i,i,21µM*,49%,7%
CCCCC1(CCCC)C(=O)NC(=Nc2cccc(C)c2)NC1=O,18µM*,i,?,?,?,?
COc1cc(NC(=O)c2cccc3c(-c4cccnc4)coc23)cc(OC)c1OC,-14%,?,?,7.3µM*,11µM*,?
COc1ccc2c(c1)C(c1ccc(N(CCCl)CCCl)cc1)=NCC2,26µM*,?,i,i,?,?
COc1cc(NC(=O)c2cc3cc4ccc(C)cc4nc3o2)cc(OC)c1OC,.,?,i,i,?,.
SMILES,HT1080 IDH1KD tx,S2 tox,KB-3-1 cytotox,KB-V1 MDR tox,ATXN2 expr inh,HT1080NT lethal
O=C1NCCOC(=O)[C@H](Cc2ccc(F)cc2)CC/C=C/C[C@@H]1CC(=O)N(CCO)Cc1ccccc1,6%,i,i,i,-4%,11%
O=C(Nc1cccc(Br)c1)Oc1cccc2cccnc12,?,?,?,?,6.3µM*,16µM*
C[C@@H]1CN([C@@H](C)CO)C(=O)CCCn2nncc2CO[C@H]1CN(C)C(=O)Nc1ccc(N2CCCCC2)cc1,1%,i,i,i,-1%,3%
CCCC1(CCC)C(=O)NC(=Nc2ccccc2)NC1=O,8%,i,i,i,3%,8%
COc1ccc(C(=O)N/N=C/C23CC[C@@H](O)CC2(O)CC[C@@H]2[C@@H]3CCC3(C)C(C4=CC(=O)OC4)CCC23O)cc1 (stereo not given in full),?,i,?,i,.,?
O=Nc1c(-c2ccccc2)n(O)[n+]([O-])c1-c1ccccc1,8%,?,i,i,.,9%
O=C1NC(=O)N(Cc2ccccc2)C(=O)/C1=C/C=C/c1ccco1,?,20µM*,15µM*,i,?,?
Cc1cccc(NC(=O)Cn2cc(C(=O)c3ccccc3)c3ccccc32)c1C,.,i,i,i,-15%,.
CCN1CCN(c2nc3ccccc3s2)CC1,5%,i,i,i,0%,3%
O=C(c1cc(C(=O)NCc2ccccc2)c(=O)n(Cc2ccccc2)c1)c1cc(Br)ccc1O,?,i,?,2.3µM*,-6%,-4%
NC(=O)c1ccsc1NC(=O)COC(=O)Cc1ccccc1,-5%,i,i,i,.,1%
COc1cccc(N2CCN(Cc3ccc(Cl)cc3)CC2)c1,-8%,i,i,16µM*,-9%,6%
CCOCCC(=O)Nc1ccc2c(c1)c(=O)n(C)n2Cc1cccc(C(F)(F)F)c1,14%,i,i,i,9%,?
CC(=O)[O][Hg][c]1ccccc1,.,4.5µM*,.,.,4.5µM*,.
CCOc1cc2c(cc1OCC)-n1cccc1C(c1ccc(C)cc1C)NC2 (stereo not given),21µM*,?,?,?,?,?
